Measurements reported in the OligoGym collection.

molecular target: TMEM109; assay: pooled miR-30 sensor sort-seq; sequence = guide strand; details: shRNA
Also: reference of the scale not given here.

Question: Which sensor-assay potency score (higher = more potent) does the source give for TTCCACATCAAACCTGAACAGT here?
Answer: Its sensor-assay potency score (higher = more potent) is -0.603.

Question: With TTTAAAACCAACCAAGCACTGA as the sequence, how does the sensor-assay potency score (higher = more potent) read?
Answer: Its sensor-assay potency score (higher = more potent) is -0.265.

Question: With TGGGTCAAGACATCAACTGGGG as the sequence, how does the sensor-assay potency score (higher = more potent) read?
Answer: Its sensor-assay potency score (higher = more potent) is -0.224.

Question: With TCTGGGTCAAGACATCAACTGG as the sequence, how does the sensor-assay potency score (higher = more potent) read?
Answer: The sensor-assay potency score (higher = more potent) was -1.37.

Question: Which sensor-assay potency score (higher = more potent) does the source give for TTTGGTATGACACTGGCGGTGT here?
Answer: Its sensor-assay potency score (higher = more potent) is 0.696.

Question: TCGCACAGATCGACCTATCTGG was tested. Which sensor-assay potency score (higher = more potent) did it give?
Answer: Its sensor-assay potency score (higher = more potent) is -0.204.

Question: TCCCTCGCACAGATCGACCTAT was tested. Which sensor-assay potency score (higher = more potent) did it give?
Answer: The sensor-assay potency score (higher = more potent) was -0.902.

Question: Which sensor-assay potency score (higher = more potent) does the source give for TGTGATTCCACATCAAACCTGA here?
Answer: Its sensor-assay potency score (higher = more potent) is 0.855.

Question: With TATTCTTCACATCATGTGCCAA as the sequence, how does the sensor-assay potency score (higher = more potent) read?
Answer: The sensor-assay potency score (higher = more potent) was -0.456.

Question: How did the sensor-assay potency score (higher = more potent) turn out when TTGAACACATGCTTTCCCCATG was run?
Answer: Its sensor-assay potency score (higher = more potent) is -0.916.

Question: TTTGAACACATGCTTTCCCCAT was tested. Which sensor-assay potency score (higher = more potent) did it give?
Answer: Its sensor-assay potency score (higher = more potent) is -0.568.

Question: For TTTCTCTGTTTCTCTTGGCTAG, which sensor-assay potency score (higher = more potent) is on record?
Answer: Its sensor-assay potency score (higher = more potent) is -0.388.

molecular target: TMEM110; assay: as above; details: shRNA

Question: Which sensor-assay potency score (higher = more potent) does the source give for TTAAGTCACAGTAGTCTGGGGG here?
Answer: The sensor-assay potency score (higher = more potent) was -0.231.

Question: For TTTAAGTCACAGTAGTCTGGGG, which sensor-assay potency score (higher = more potent) is on record?
Answer: The sensor-assay potency score (higher = more potent) was 0.109.

Question: TTTTAAGTCACAGTAGTCTGGG was tested. Which sensor-assay potency score (higher = more potent) did it give?
Answer: The sensor-assay potency score (higher = more potent) was 0.293.

Question: For TTTGTAGTGCAACTGAATGGGG, which sensor-assay potency score (higher = more potent) is on record?
Answer: Its sensor-assay potency score (higher = more potent) is -0.728.

Question: With TTAGCTTTCGTCTTCCCCTTTC as the sequence, how does the sensor-assay potency score (higher = more potent) read?
Answer: Its sensor-assay potency score (higher = more potent) is -0.779.

Question: With TTCAGTGAGATCTGCTAGGTAT as the sequence, how does the sensor-assay potency score (higher = more potent) read?
Answer: The sensor-assay potency score (higher = more potent) was 0.113.

Question: Which sensor-assay potency score (higher = more potent) does the source give for TTGTAGTGCAACTGAATGGGGA here?
Answer: The sensor-assay potency score (higher = more potent) was -0.276.

Question: With TAAGTCACAGTAGTCTGGGGGC as the sequence, how does the sensor-assay potency score (higher = more potent) read?
Answer: Its sensor-assay potency score (higher = more potent) is 0.0391.

Question: For TTCTTCTAGCTTAGCTTTCGTC, which sensor-assay potency score (higher = more potent) is on record?
Answer: The sensor-assay potency score (higher = more potent) was -0.864.

Question: TTTTTAAGTCACAGTAGTCTGG was tested. Which sensor-assay potency score (higher = more potent) did it give?
Answer: Its sensor-assay potency score (higher = more potent) is -0.583.

Question: TTGGAAGTGTCTAAAAACCATA was tested. Which sensor-assay potency score (higher = more potent) did it give?
Answer: The sensor-assay potency score (higher = more potent) was -1.5.

Question: Which sensor-assay potency score (higher = more potent) does the source give for TTCTAGCTTAGCTTTCGTCTTC here?
Answer: The sensor-assay potency score (higher = more potent) was -0.0536.

molecular target: TMEM117; assay: as above; details: shRNA

Question: Which sensor-assay potency score (higher = more potent) does the source give for TATTACTGAATTTTGCATCTGT here?
Answer: Its sensor-assay potency score (higher = more potent) is 1.08.

Question: Which sensor-assay potency score (higher = more potent) does the source give for TATCAGTGACCATCCAAGCTGT here?
Answer: The sensor-assay potency score (higher = more potent) was -0.461.

Question: TTGAACATCAGATACATGGGTC was tested. Which sensor-assay potency score (higher = more potent) did it give?
Answer: Its sensor-assay potency score (higher = more potent) is 0.48.

Question: Which sensor-assay potency score (higher = more potent) does the source give for TTTGTCTTGATTCTCCATGCGT here?
Answer: Its sensor-assay potency score (higher = more potent) is -0.0154.

Question: For TAGTAGATTCGTTCAACTGTGA, which sensor-assay potency score (higher = more potent) is on record?
Answer: The sensor-assay potency score (higher = more potent) was 0.105.

Question: With TTAATCGGAGCAACTGACCAAA as the sequence, how does the sensor-assay potency score (higher = more potent) read?
Answer: The sensor-assay potency score (higher = more potent) was -0.0675.

Question: With TTGTCTTGATTCTCCATGCGTG as the sequence, how does the sensor-assay potency score (higher = more potent) read?
Answer: Its sensor-assay potency score (higher = more potent) is -0.601.

Question: How did the sensor-assay potency score (higher = more potent) turn out when ATTTACATCAACATCTCCCATG was run?
Answer: Its sensor-assay potency score (higher = more potent) is -0.907.

Question: For TTTCACTGTATATATCTTCTGC, which sensor-assay potency score (higher = more potent) is on record?
Answer: The sensor-assay potency score (higher = more potent) was -0.0324.

Question: How did the sensor-assay potency score (higher = more potent) turn out when TTAGTGTGATTGGACCTCCATT was run?
Answer: The sensor-assay potency score (higher = more potent) was -1.69.

Question: How did the sensor-assay potency score (higher = more potent) turn out when TTGAAGTCAGACCTGATGCAAA was run?
Answer: The sensor-assay potency score (higher = more potent) was -0.838.

Question: TACATCAACATCTCCCATGAAA was tested. Which sensor-assay potency score (higher = more potent) did it give?
Answer: Its sensor-assay potency score (higher = more potent) is -1.02.

molecular target: TMEM130; assay: as above; details: shRNA

Question: For TATGTGTACAACCTTTAGTTAT, which sensor-assay potency score (higher = more potent) is on record?
Answer: Its sensor-assay potency score (higher = more potent) is -1.54.

Question: Which sensor-assay potency score (higher = more potent) does the source give for TTGCTGAGTGGCATTCCGCAGG here?
Answer: The sensor-assay potency score (higher = more potent) was -0.984.

Question: TTCAAGGTCACGGTCATCTTTT was tested. Which sensor-assay potency score (higher = more potent) did it give?
Answer: The sensor-assay potency score (higher = more potent) was -0.705.
